According to PubChem BioAssay (NCI):
The panel holds about 79,000 compounds, 15% with a hit somewhere; the sample as a whole holds those more often. Values without a mark were called inactive. Active and inactive are the calls of the source. Cut-off read from the data, not from the text of the source: active = growth inhibition above about 70%; inactive = the rest.

How the values were obtained:
[1] = NCI Yeast Anticancer Drug Screen. Data for the rad50 strain (AID 155);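 note: 0% = growth of vehicle-only cultures of the same strain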; conditions: S. cerevisiae rad50 strain growth inhibition, active compounds read high
In short: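 Yeast carrying a defined DNA repair defect were exposed to test compounds, and growth was compared with vehicle-treated controls to give percent inhibition.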

[2] = NCI Yeast Anticancer Drug Screen. Data for the mec2-1 strain (AID 157); conditions: S. cerevisiae mec2-1 strain, active compounds read high
In short: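 mec2-1 yeast strain, carrying an alteration in DNA damage repair or cell cycle control, was exposed to compounds; growth inhibition was measured relative to vehicle-treated controls.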

[3] = NCI Yeast Anticancer Drug Screen. Data for the sgs1 mgt1 strain (AID 161);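 note: 0% = growth of cultures given vehicle only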; conditions: S. cerevisiae sgs1 mgt1 strain, active compounds read high
In short: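 Yeast cells carrying a defined DNA-repair defect were exposed to test compounds. Growth inhibition was measured relative to vehicle-treated controls.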

[4] = NCI Yeast Anticancer Drug Screen. Data for the cln2 rad14 strain (AID 165);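 note: 0% = growth equal to vehicle treated cultures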; conditions: S. cerevisiae cln2 rad14 strain, active compounds read high
In short: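 Yeast carrying cln2 and rad14 alterations (cell cycle control and DNA damage repair) were exposed to compounds. Growth inhibition was measured against vehicle-treated controls.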

[5] = NCI Yeast Anticancer Drug Screen. Data for the bub3 strain (AID 167); conditions: S. cerevisiae bub3 mutant strain, active compounds read high
In short: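 Compounds were applied to a genetically altered yeast strain carrying a cell-cycle control defect. Growth inhibition was scored against vehicle-treated controls.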

[6] = NCI Yeast Anticancer Drug Screen. Data for the mlh1 rad18 strain (AID 175); conditions: S. cerevisiae mlh1 rad18 strain growth inhibition, active compounds read high
In short: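 Growth inhibition of the yeast strain was measured after compound exposure and expressed relative to vehicle-treated controls. The strain carries defined defects in DNA damage repair.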

[7] = at 5.0 µM (retest, dose inferred, filed as 0.5)
[8] = at 50.0 µM (retest, dose inferred, filed as 5.0)

In the case of `Cc1cc(C(C)(CC(C)C)c2ccc(O)c(C)c2)ccc1O`, the growth inhibition [1, 7] is reported as 99% (active), the growth inhibition [1, 8] is reported as 99% (active) and the growth inhibition ([1]; at 50.0 µM) is reported as 91.1% (active). For the same compound, the growth inhibition [2, 7] was 98% (active), the growth inhibition [2, 8] was 99% (active) and the growth inhibition ([2]; at 50.0 µM) was 93% (active). For the same compound, the growth inhibition [3, 7] was 97% (active), the growth inhibition [3, 8] was 98% (active) and the growth inhibition ([3]; at 50.0 µM) was 93.2% (active). The growth inhibition [4, 7] was 68%, the growth inhibition [4, 8] was 98% (active) and the growth inhibition ([4]; at 50.0 µM) was 92.5% (active). For the same compound, the growth inhibition [5, 7] was 98% (active), the growth inhibition [5, 8] was 97% (active) and the growth inhibition ([5]; at 50.0 µM) was 91.4% (active). For the same compound, the growth inhibition [6, 7] was 100% (active), the growth inhibition [6, 8] was 100% (active) and the growth inhibition ([6]; at 50.0 µM) was 91.3% (active).

For `Cc1c(S(C)=O)[n+](=O)c2ccccc2n1[O-]` (configuration not stated), the growth inhibition [1, 7] was 13%, the growth inhibition [1, 8] was 85% (active) and the growth inhibition ([1]; at 50.0 µM) was 32.9%. The growth inhibition [2, 7] was 0%, the growth inhibition [2, 8] was 93% (active) and the growth inhibition ([2]; at 50.0 µM) was 33.7%. The growth inhibition [3, 7] was 8%, the growth inhibition [3, 8] was 92% (active) and the growth inhibition ([3]; at 50.0 µM) was 35.9%. For the same compound, the growth inhibition [4, 7] was 2%, the growth inhibition [4, 8] was 40% and the growth inhibition ([4]; at 50.0 µM) was 7.75%. The growth inhibition [5, 7] was -2%, the growth inhibition [5, 8] was 89% (active) and the growth inhibition ([5]; at 50.0 µM) was -5.5%. For the same compound, the growth inhibition [6, 7] was 18%, the growth inhibition [6, 8] was 96% (active) and the growth inhibition ([6]; at 50.0 µM) was 58.6%.

In the case of `CC(=O)Nc1cccc2ccc(C)cc12`, the growth inhibition [1, 7] is reported as 0%, the growth inhibition [1, 8] is reported as 1% and the growth inhibition ([1]; at 50.0 µM) is reported as -5.5%. The growth inhibition [2, 7] was 2%, the growth inhibition [2, 8] was 4% and the growth inhibition ([2]; at 50.0 µM) was 4.85%. The growth inhibition [3, 7] was 1%, the growth inhibition [3, 8] was 1% and the growth inhibition ([3]; at 50.0 µM) was -22.9%. The growth inhibition [4, 7] was 1%, the growth inhibition [4, 8] was 5% and the growth inhibition ([4]; at 50.0 µM) was 71.3% (active). For the same compound, the growth inhibition [5, 7] was 1%, the growth inhibition [5, 8] was -1% and the growth inhibition ([5]; at 50.0 µM) was 23.1%. The growth inhibition [6, 7] was 0%, the growth inhibition [6, 8] was 2% and the growth inhibition ([6]; at 50.0 µM) was 41.8%.

For `C[n+]1c(-c2ccc(/C=N/NC(=O)C(=O)N/N=C/c3ccc(-c4cn5ccccc5[n+]4C)cc3)cc2)cn2ccccc21`, the growth inhibition [1, 7] was 59%, the growth inhibition [1, 8] was 95% (active) and the growth inhibition ([1]; at 50.0 µM) was 89.8% (active). The growth inhibition [2, 7] was 63%, the growth inhibition [2, 8] was 97% (active) and the growth inhibition ([2]; at 50.0 µM) was 92.1% (active). For the same compound, the growth inhibition [3, 7] was 69%, the growth inhibition [3, 8] was 98% (active) and the growth inhibition ([3]; at 50.0 µM) was 88.6% (active). The growth inhibition [4, 7] was 28%, the growth inhibition [4, 8] was 91% (active) and the growth inhibition ([4]; at 50.0 µM) was 84.7% (active). For the same compound, the growth inhibition [5, 7] was 64%, the growth inhibition [5, 8] was 98% (active) and the growth inhibition ([5]; at 50.0 µM) was 91% (active). The growth inhibition [6, 7] was 70% (active), the growth inhibition [6, 8] was 98% (active) and the growth inhibition ([6]; at 50.0 µM) was 89.5% (active).

With `CC(C(O)c1ccccc1)[N+](=O)[O-]` (configuration not stated) the growth inhibition [1, 7] was 67%, the growth inhibition [1, 8] was 96% (active) and the growth inhibition ([1]; at 50.0 µM) was 97% (active). For the same compound, the growth inhibition [2, 7] was 8%, the growth inhibition [2, 8] was 41% and the growth inhibition ([2]; at 50.0 µM) was 29.2%. For the same compound, the growth inhibition [3, 7] was 6%, the growth inhibition [3, 8] was 53% and the growth inhibition ([3]; at 50.0 µM) was 55.1%. For the same compound, the growth inhibition [4, 7] was 3%, the growth inhibition [4, 8] was 63% and the growth inhibition ([4]; at 50.0 µM) was 28.1%. The growth inhibition [5, 7] was 1%, the growth inhibition [5, 8] was 78% (active) and the growth inhibition ([5]; at 50.0 µM) was 39.6%. For the same compound, the growth inhibition [6, 7] was 7%, the growth inhibition [6, 8] was 74% (active) and the growth inhibition ([6]; at 50.0 µM) was 38.5%.

With `CCCCCCCCCCCCCCOC(=O)C(N)Cc1ccc(O)cc1` (configuration not stated) the growth inhibition [1, 7] was 7%, the growth inhibition [1, 8] was 97% (active) and the growth inhibition ([1]; at 50.0 µM) was 98.6% (active). For the same compound, the growth inhibition [2, 7] was 1%, the growth inhibition [2, 8] was 98% (active) and the growth inhibition ([2]; at 50.0 µM) was 99.2% (active). The growth inhibition [3, 7] was 4%, the growth inhibition [3, 8] was 98% (active) and the growth inhibition ([3]; at 50.0 µM) was 97.9% (active). For the same compound, the growth inhibition [4, 7] was 1%, the growth inhibition [4, 8] was 94% (active) and the growth inhibition ([4]; at 50.0 µM) was 95.1% (active). For the same compound, the growth inhibition [5, 7] was 3%, the growth inhibition [5, 8] was 98% (active) and the growth inhibition ([5]; at 50.0 µM) was 98.5% (active). The growth inhibition [6, 7] was 7%, the growth inhibition [6, 8] was 97% (active) and the growth inhibition ([6]; at 50.0 µM) was 98.8% (active).

In the case of `O=C1C=C(Br)C(=O)C(Br)=C1`, the growth inhibition [1, 7] is reported as 25%, the growth inhibition [1, 8] is reported as 99% (active) and the growth inhibition ([1]; at 50.0 µM) is reported as 93.8% (active). The growth inhibition [2, 7] was 21%, the growth inhibition [2, 8] was 99% (active) and the growth inhibition ([2]; at 50.0 µM) was 99.6% (active). The growth inhibition [3, 7] was 13%, the growth inhibition [3, 8] was 98% (active) and the growth inhibition ([3]; at 50.0 µM) was 99.3% (active). The growth inhibition [4, 7] was 28%, the growth inhibition [4, 8] was 86% (active) and the growth inhibition ([4]; at 50.0 µM) was 25.7%. The growth inhibition [5, 7] was 31%, the growth inhibition [5, 8] was 99% (active) and the growth inhibition ([5]; at 50.0 µM) was 94.2% (active). For the same compound, the growth inhibition [6, 7] was 40%, the growth inhibition [6, 8] was 99% (active) and the growth inhibition ([6]; at 50.0 µM) was 97.5% (active).

For `COc1ccc2c(c1)C(=O)C(Br)CC2` (configuration not stated), the growth inhibition [1, 7] was 16%, the growth inhibition [1, 8] was 98% (active) and the growth inhibition ([1]; at 50.0 µM) was 25.4%. The growth inhibition [2, 7] was 12%, the growth inhibition [2, 8] was 99% (active) and the growth inhibition ([2]; at 50.0 µM) was 66.6%. The growth inhibition [3, 7] was 2%, the growth inhibition [3, 8] was 55% and the growth inhibition ([3]; at 50.0 µM) was 71.2% (active). For the same compound, the growth inhibition [4, 7] was 26%, the growth inhibition [4, 8] was 92% (active) and the growth inhibition ([4]; at 50.0 µM) was 32%. The growth inhibition [5, 7] was 32%, the growth inhibition [5, 8] was 99% (active) and the growth inhibition ([5]; at 50.0 µM) was 70%. The growth inhibition [6, 7] was 13%, the growth inhibition [6, 8] was 99% (active) and the growth inhibition ([6]; at 50.0 µM) was 65.8%.

In the case of `S=C(NCCNC(=S)[S][Sn]([c]1ccccc1)([c]1ccccc1)[c]1ccccc1)[S][Sn]([c]1ccccc1)([c]1ccccc1)[c]1ccccc1`, the growth inhibition [1, 7] is reported as 97% (active), the growth inhibition [1, 8] is reported as 93% (active) and the growth inhibition ([1]; at 50.0 µM) is reported as 89.8% (active). For the same compound, the growth inhibition [2, 7] was 98% (active), the growth inhibition [2, 8] was 96% (active) and the growth inhibition ([2]; at 50.0 µM) was 90.8% (active). The growth inhibition [3, 7] was 97% (active), the growth inhibition [3, 8] was 94% (active) and the growth inhibition ([3]; at 50.0 µM) was 91.5% (active). The growth inhibition [4, 7] was 96% (active), the growth inhibition [4, 8] was 93% (active) and the growth inhibition ([4]; at 50.0 µM) was 87.9% (active). The growth inhibition [5, 7] was 98% (active), the growth inhibition [5, 8] was 94% (active) and the growth inhibition ([5]; at 50.0 µM) was 90% (active). The growth inhibition [6, 7] was 98% (active), the growth inhibition [6, 8] was 91% (active) and the growth inhibition ([6]; at 50.0 µM) was 89.8% (active).
